# About 7,900 targets were measured; listed, in parts, are those with a hit and a random draw of the rest. About 0.6% of all pairs of compound and target were hits. A number with no mark means an inactive call.
# Key:
# Test in all cases: log2 fold change, soluble protein after heating vs DMSO (PISA); higher = thermal stabilisation; K562 cells, 10 uM, 30 min; active = over 0.2 and 3.5 SD of the protein, either way, in both replicates (recomputed)
# bafetinib = compound: Cc1ccc(NC(=O)c2ccc(CN3CC[C@H](N(C)C)C3)c(C(F)(F)F)c2)cc1Nc1nccc(-c2cncnc2)n1 [bafetinib]
# In short: (§1)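 K562 cells at 2×10^6 cells/mL were exposed to 10 μM compound for 30 min, then aliquots were heated for 3 min across 48°C-58°C, pooled, and extracted in PBS containing 0.5% NP-40 at 4°C. The supernatant after 21,000xg for 90 min was taken as soluble protein and measured by TMTpro 16plex LC-MS/MS with channel sums equalised. Thermal stability is reported relative to control samples, with values from duplicates. Fold changes are given on a log2 scale.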
# [1] = compound: Cc1cccc(CC(=O)N2CCc3c2ccc(-c2cn(C)c4ncnc(N)c24)c3F)n1
# In short: as §1
# nilotinib = compound: Cc1cn(-c2cc(NC(=O)c3ccc(C)c(Nc4nccc(-c5cccnc5)n4)c3)cc(C(F)(F)F)c2)cn1 [nilotinib]
# In short: as §1
# [2] = compound: Cc1nc(Nc2n[nH]c3c2CN(C(=O)N[C@H](CN(C)C)c2ccccc2)C3(C)C)c2sccc2n1
# In short: as §1
# dasatinib = compound: Cc1nc(Nc2ncc(C(=O)Nc3c(C)cccc3Cl)s2)cc(N2CCN(CCO)CC2)n1 [dasatinib]
# In short: as §1
# [3] = compound: Cc1ncc(-c2ccnc(Nc3ccc(S(C)(=O)=O)cc3)n2)n1C(C)C
# In short: as §1
# [4] = compound: Cn1cc(-c2ccc3c(c2)CCN3C(=O)Cc2cccc(C(F)(F)F)c2)c2c(N)ncnc21
# In short: as §1
# [5] = compound: Cn1cc(-c2ccc3nnc(C(F)(F)c4ccc5ncccc5c4)n3n2)cn1
# In short: as §1
# tipifarnib = compound: Cn1cncc1[C@@](N)(c1ccc(Cl)cc1)c1ccc2c(c1)c(-c1cccc(Cl)c1)cc(=O)n2C [tipifarnib]
# In short: as §1
# mubritinib = compound: FC(F)(F)c1ccc(/C=C/c2nc(COc3ccc(CCCCn4ccnn4)cc3)co2)cc1 [mubritinib]
# In short: as §1
# Chain of UniProt Q99747 (Q99747 whole entry, looked up): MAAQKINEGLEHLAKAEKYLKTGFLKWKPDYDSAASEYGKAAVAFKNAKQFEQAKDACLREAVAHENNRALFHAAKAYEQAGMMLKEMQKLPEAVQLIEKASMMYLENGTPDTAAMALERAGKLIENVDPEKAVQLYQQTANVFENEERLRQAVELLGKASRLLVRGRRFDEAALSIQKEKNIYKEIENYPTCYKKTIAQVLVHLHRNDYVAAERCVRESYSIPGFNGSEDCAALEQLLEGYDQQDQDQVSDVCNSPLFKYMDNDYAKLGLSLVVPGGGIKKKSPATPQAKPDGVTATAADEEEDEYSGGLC
# Chain of UniProt Q12986 (Q12986 whole entry, looked up): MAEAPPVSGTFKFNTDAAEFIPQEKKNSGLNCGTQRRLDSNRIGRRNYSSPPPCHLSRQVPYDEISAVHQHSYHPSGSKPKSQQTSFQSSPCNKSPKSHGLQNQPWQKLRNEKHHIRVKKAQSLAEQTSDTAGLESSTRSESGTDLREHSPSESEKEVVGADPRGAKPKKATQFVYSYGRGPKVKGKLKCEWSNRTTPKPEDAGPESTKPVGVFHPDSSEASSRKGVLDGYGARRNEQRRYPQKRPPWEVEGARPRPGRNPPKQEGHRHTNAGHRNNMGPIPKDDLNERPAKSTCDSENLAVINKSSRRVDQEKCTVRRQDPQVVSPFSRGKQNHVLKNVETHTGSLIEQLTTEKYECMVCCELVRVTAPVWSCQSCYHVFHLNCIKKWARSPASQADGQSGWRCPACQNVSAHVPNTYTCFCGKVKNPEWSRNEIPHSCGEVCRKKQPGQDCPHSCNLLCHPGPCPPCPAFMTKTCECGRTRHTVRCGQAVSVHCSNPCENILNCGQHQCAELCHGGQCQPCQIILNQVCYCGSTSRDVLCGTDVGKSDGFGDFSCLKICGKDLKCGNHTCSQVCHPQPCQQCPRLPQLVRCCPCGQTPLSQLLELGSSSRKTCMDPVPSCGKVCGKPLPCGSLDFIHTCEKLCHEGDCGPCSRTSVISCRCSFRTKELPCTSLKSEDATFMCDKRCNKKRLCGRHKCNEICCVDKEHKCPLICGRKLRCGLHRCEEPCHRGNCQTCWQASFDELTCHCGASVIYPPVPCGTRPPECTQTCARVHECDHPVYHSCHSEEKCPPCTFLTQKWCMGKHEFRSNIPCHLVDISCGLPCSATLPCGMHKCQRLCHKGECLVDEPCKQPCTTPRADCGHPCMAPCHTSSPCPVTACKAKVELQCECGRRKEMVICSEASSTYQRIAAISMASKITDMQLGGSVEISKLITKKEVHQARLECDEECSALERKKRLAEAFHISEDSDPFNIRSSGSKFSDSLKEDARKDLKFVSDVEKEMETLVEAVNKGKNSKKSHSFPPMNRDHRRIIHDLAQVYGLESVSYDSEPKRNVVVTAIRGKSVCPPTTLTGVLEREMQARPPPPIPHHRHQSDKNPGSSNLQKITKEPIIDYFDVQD
# Chain of UniProt Q9NWU1 (Q9NWU1 whole entry, looked up): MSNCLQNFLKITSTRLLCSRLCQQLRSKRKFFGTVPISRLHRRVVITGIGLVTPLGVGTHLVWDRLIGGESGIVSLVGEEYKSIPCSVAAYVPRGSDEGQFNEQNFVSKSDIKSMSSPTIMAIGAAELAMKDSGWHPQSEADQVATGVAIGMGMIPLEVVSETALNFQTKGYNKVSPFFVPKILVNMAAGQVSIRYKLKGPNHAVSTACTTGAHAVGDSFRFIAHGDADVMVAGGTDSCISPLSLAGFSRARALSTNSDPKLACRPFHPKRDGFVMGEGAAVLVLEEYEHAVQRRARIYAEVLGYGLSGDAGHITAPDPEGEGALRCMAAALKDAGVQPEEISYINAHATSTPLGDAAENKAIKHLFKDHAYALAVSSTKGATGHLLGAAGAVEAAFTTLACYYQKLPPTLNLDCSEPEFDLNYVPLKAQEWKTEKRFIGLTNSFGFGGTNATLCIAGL
# Chain of UniProt O00217 (O00217 whole entry, looked up): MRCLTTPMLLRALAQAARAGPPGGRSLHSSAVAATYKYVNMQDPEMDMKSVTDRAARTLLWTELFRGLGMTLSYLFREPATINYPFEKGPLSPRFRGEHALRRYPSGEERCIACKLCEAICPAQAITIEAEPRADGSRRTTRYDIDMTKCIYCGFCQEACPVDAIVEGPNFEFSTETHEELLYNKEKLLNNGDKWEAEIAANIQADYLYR
# Chain of UniProt Q9Y2I1 (Q9Y2I1 whole entry, looked up): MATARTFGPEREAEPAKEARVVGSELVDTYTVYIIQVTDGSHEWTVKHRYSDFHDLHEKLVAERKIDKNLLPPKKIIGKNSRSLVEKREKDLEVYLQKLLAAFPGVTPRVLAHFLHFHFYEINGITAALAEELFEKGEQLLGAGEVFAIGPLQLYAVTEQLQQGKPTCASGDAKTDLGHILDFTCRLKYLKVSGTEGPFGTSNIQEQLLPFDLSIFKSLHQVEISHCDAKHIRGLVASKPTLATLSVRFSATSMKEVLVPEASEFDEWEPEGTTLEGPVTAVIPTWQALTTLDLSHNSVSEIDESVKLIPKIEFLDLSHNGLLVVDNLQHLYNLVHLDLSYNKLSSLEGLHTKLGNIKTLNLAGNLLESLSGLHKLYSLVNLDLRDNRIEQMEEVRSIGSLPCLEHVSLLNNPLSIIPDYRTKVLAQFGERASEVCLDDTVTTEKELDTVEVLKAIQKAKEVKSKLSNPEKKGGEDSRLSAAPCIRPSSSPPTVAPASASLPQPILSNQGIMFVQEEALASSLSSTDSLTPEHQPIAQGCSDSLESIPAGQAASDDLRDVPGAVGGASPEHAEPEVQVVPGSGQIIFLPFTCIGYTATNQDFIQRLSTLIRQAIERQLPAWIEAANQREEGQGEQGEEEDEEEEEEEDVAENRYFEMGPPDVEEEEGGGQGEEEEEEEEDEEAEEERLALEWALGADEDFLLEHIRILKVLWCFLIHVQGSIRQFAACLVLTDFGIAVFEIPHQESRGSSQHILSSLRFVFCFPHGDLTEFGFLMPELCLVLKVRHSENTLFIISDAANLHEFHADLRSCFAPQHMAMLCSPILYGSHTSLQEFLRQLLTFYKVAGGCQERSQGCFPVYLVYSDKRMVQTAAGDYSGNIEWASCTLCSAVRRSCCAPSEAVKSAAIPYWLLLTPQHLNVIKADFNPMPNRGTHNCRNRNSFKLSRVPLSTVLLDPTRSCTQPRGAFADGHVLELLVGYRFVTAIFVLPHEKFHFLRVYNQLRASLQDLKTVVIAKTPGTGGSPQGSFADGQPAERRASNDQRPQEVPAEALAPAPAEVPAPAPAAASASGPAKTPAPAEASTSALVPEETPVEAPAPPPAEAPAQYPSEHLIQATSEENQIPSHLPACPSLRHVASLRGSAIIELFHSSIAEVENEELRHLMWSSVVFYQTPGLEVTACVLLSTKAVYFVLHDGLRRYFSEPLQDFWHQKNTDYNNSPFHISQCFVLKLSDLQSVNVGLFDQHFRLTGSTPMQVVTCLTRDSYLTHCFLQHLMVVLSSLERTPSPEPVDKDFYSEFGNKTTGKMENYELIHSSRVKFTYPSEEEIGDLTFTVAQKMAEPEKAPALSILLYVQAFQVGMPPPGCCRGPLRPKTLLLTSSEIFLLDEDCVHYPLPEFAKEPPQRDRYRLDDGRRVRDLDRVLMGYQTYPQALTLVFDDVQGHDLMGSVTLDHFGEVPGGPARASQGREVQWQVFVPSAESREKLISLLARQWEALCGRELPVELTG
# Chain of UniProt Q5TFE4 (Q5TFE4 whole entry, looked up): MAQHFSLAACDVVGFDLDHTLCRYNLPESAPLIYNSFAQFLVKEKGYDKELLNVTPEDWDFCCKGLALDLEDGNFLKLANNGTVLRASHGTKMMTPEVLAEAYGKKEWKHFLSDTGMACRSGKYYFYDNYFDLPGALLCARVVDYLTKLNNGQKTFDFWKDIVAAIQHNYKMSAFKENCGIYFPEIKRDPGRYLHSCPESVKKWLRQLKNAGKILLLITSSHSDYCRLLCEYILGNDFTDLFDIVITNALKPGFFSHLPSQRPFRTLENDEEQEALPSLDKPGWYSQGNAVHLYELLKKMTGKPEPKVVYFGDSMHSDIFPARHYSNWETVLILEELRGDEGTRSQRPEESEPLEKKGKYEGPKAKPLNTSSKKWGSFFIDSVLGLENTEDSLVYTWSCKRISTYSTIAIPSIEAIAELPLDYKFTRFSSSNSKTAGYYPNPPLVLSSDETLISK
# Chain of UniProt Q9HBL8 (Q9HBL8 whole entry, looked up): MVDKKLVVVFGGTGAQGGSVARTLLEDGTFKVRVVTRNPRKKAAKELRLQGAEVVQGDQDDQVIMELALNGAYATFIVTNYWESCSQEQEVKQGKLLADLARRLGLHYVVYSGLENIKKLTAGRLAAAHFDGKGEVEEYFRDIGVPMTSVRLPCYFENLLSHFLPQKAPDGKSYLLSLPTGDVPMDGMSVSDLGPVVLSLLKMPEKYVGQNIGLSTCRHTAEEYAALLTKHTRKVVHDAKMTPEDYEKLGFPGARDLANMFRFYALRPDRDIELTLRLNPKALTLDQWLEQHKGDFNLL
# Chain of UniProt Q9BRP4 (Q9BRP4 whole entry, looked up): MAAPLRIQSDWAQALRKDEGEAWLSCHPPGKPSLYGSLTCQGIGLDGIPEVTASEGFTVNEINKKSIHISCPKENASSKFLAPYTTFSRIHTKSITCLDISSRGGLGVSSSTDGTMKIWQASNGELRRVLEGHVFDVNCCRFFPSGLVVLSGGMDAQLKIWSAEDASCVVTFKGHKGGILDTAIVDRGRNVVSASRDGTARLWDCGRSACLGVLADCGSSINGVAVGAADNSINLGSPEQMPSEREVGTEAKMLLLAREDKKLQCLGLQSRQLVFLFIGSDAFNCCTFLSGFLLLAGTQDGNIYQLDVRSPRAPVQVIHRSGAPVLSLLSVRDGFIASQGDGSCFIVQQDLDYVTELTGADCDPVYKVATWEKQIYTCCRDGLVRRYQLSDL
# Chain of UniProt O00483 (O00483 whole entry, looked up): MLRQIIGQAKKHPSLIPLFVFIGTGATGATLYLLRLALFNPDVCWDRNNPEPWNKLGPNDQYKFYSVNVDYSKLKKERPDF
Target,log2 fold change (bafetinib),log2 fold change [1],log2 fold change (nilotinib),log2 fold change [2],log2 fold change (dasatinib),log2 fold change [3],log2 fold change [4],log2 fold change [5],log2 fold change (tipifarnib),log2 fold change (mubritinib)
MMS19 isoform 8 (UniProt Q96T76),-0.014,0.092,-0.038,-0.027,-0.205,-0.002,-0.021,0.02,-0.055,-0.019
OAT (UniProt P04181),-0.038,-0.018,0.036,-0.021,-0.109,-0.073,0.026,0.061,-0.004,0.002
NFX1 (UniProt Q12986),-0.044,-0.026,-0.042,0.075,0.085,-0.011,0.07,-0.15,0.131,-0.096
NDUFS8 (UniProt O00217),-0.055,0.047,-0.036,-0.002,-0.1,-0.047,0.1,0.055,-0.053,0.111
NIPSNAP2 (UniProt O75323),0.02,-0.012,0.082,-0.003,0.05,-0.033,0.185,0.025,-0.058,0.041
PAAF1 (UniProt Q9BRP4),-0.011,-0.01,-0.084,0.058,-0.051,-0.026,0.018,0.016,-0.03,0.017
OXSM (UniProt Q9NWU1),-0.063,-0.034,0.029,-0.002,0.031,-0.015,0.029,0.021,-0.009,0.023
MRPS31 (UniProt Q92665),0.066,0.042,-0.041,0.093,-0.012,0.065,0.078,0.027,-0.002,0.138
NISCH (UniProt Q9Y2I1),-0.053,0.053,-0.138,-0.158,-0.233,-0.324,-0.002,-0.02,-0.03,-0.009
NECTIN2 (UniProt Q92692),0.03,-0.023,-0.023,0.022,-0.017,0.055,0.096,0.009,0.008,0.023
OXSR1 (UniProt O95747),-0.014,-0.012,-0.083,-0.029,-0.179,0.031,0.038,0.005,-0.117,-0.05
ORC5 (UniProt O43913),0.01,0.027,0.133,-0.001,-0.231,-0.114,0.067,0.044,0.031,0.045
MTMR14 (UniProt Q8NCE2),-0.051,-0.089,-0.023,-0.04,-0.063,0.016,-0.006,-0.084,-0.035,0.058
NMRAL1 (UniProt Q9HBL8),0.806 (active),-0.026,1.29 (active),0.024,-0.071,-0.018,0.031,0.962 (active),-0.035,-0.145
MTHFD1 (UniProt P11586),0.077,0.096,0.214 (active),-0.051,-0.135,0.019,0.069,0.021,-0.088,0.122
NT5DC1 (UniProt Q5TFE4),0.043,0.004,0.099,0.069,0.033,-0.016,0.045,0.069,-0.043,0.001
NCAPH (UniProt Q15003),0.015,0.022,-0.055,-0.049,-0.121,0.041,-0.057,0.019,-0.102,0.019
NR2C2 isoform 2 (UniProt P49116),-0.093,0.027,-0.033,-0.091,-0.026,0.021,-0.003,-0.038,-0.184,0.026
OSBP (UniProt P22059),-0.017,0.005,0.123,-0.257 (active),-0.08,-0.067,-0.024,-0.024,-0.085,0.012
MOV10 (UniProt Q9HCE1),0.068,0,0.035,0.041,0.111,0.068,-0.055,-0.101,0.091,-0.014
NUMB (UniProt P49757),-0.013,0.022,-0.05,-0.078,0.017,-0.12,0.063,-0.008,0.059,-0.053
NUP210 (UniProt Q8TEM1),-0.178,0.053,-0.125,-0.009,-0.118,-0.038,0.055,0,-0.039,0.034
NEDD4L (UniProt Q96PU5),-0.037,-0.062,0.015,-0.134,-0.103,0.031,-0.097,-0.078,-0.022,0.01
NACC1 (UniProt Q96RE7),-0.03,-0.039,-0.165,-0.109,-0.198,-0.12,-0.041,0.034,-0.084,-0.03
NAPG (UniProt Q99747),0,0.128,-0.057,-0.157,-0.133,-0.011,0.034,0.033,-0.094,0.062
NOB1 (UniProt Q9ULX3),0.014,0.093,-0.044,-0.005,-0.054,-0.045,-0.003,0.059,-0.106,-0.043
MKNK1 (UniProt Q9BUB5),0.088,0.057,0,0.059,-0.115,-0.04,0.117,-0.183,-0.101,0.03
MYH10 isoform 3 (UniProt P35580),-0.046,0.033,-0.049,-0.001,-0.057,0.004,0.056,0.011,-0.083,0.059
OSTM1 (UniProt Q86WC4),-0.208,0.091,0.044,0.017,-0.086,-0.068,0.076,0.029,0.008,-0.048
NDUFA4 (UniProt O00483),-0.043,0.014,0.024,0.02,0.032,-0.074,0.039,0.239,0.054,0.018
